The values below come from PubChem BioAssay (EPA / NIEHS).

SMILES strings stand for the structures. Results filed as inconclusive are left out. Active and inactive are the calls of the source. How the source made its calls: active means hit-call score of the fitted dose curve at least 0.9, where 1 is the maximum; inconclusive means response in the unintended direction; inactive means score below 0.9.

This assay in a line: CCTE_Harrill_HTTr_CellCount_MCF7: CCTE's Cell Proliferation Assessment for the High-Throughput Transcriptomics (HTTr) Platform, Harrill Lab (AID 2284012).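 Further: intended direction is loss of nuclei count meaning fewer cells.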 The gist of the method: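 MCF7 cells exposed 6 hours to an eight-point dilution series; Hoechst-stained nuclei counted by high-content imaging. Bidirectional curve fitting against DMSO baseline.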
Take `CCCCOCC(C)O` (centres undefined): the result was inactive.

For `N#Cc1ccc(C2CCCc3cncn32)cc1` (centres undefined), the compound was called inactive.

In the case of `CC(C)[N+](C)(CCOC(=O)C1c2ccccc2Oc2ccccc21)C(C)C`, the compound was classed as inactive.

On to `CC(C)(CO)C(O)C(=O)NCCCO` (centres undefined), for which the compound was classed as inactive.

For the compound `CCCCCCCO`, the outcome was inactive.

On to `O=C(O)CCC(=O)O`, for which the compound was called inactive.

For `CC=CC(=O)OCC(C)C`, the compound was classed as inactive.

Take `CC(=O)/C=C/C1C(C)=CCCC1(C)C` (centres undefined): the compound was called inactive.

Regarding `Cc1noc(NS(=O)(=O)c2ccc(N)cc2)c1C`, the result was inactive.

In the case of `C=C(C)C1CC=C(C)CC1` (centres undefined), the outcome was inactive.

Regarding `C=C(C)[C@@H]1CC=C(C)CC1`, the compound was called inactive.

For the compound `COc1ccc(-c2coc3cc(O)cc(O)c3c2=O)cc1`, the result was inactive.

Consider `O=C(O)CCCC(=O)O`, for which the compound was called inactive.

Consider `COC(=O)C=Cc1ccccc1`, for which the compound was classed as inactive.

Regarding `CCCCC/C=C\C/C=C\CCCCCCCC(=O)O`, the result was inactive.

For `O=C(O)/C=C/c1ccccc1`, the call was inactive.

On to `CCCc1ccc(O)c(OC)c1`, for which the compound was classed as inactive.

Turning to `C=CCCCCCCCCC=O`, the compound was classed as inactive.

On to `CC1=CCC(C(C)C)C=C1` (centres undefined), for which the outcome was inactive.

Regarding `CN(C)c1ccc2nc3ccc(=[N+](C)C)cc-3sc2c1`, the call was inactive.

Consider `CC(C=O)c1ccccc1` (centres undefined), for which the compound was classed as inactive.

For the compound `CCCCC1C(=O)N(c2ccccc2)N(c2ccccc2)C1=O`, the outcome was inactive.

Regarding `CC(C)OC(=O)c1ccccc1`, the compound was classed as inactive.

As to `Nc1ncnc2nc[nH]c12`, the compound was called inactive.
